Measured values taken from PubChem BioAssay AID1159580 (chemical genetic matrix, 2015).
In all, about 5,500 compounds went through this assay and about 2,000 (36%) were called active. About 18% were inconclusive and are not listed. Cut-off read from the data, not from the text of the source: active = normalized growth mostly below about 0.91 (no sharp cut-off); inconclusive = no clear call, values can overlap the other calls; inactive = mostly above about 0.92. The list shows a part of the results.

Assay: chemical genetic growth profiling, strain panel (AID 1159580);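 note: tested at 20 µM; growth read once vehicle control cultures reached saturation at 30 °C; 1 = growth at the plate median or of vehicle wells; lower values mean less growth of the strain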
Details: growth OD

Measured: normalized growth

C=C1CCC2C(CC2(C)C)C(=C)CC/C1=N\O (centres undefined)
inactive: S. cerevisiae deletion strains, locus YJL187C, strain SWE1, active compounds read low 1.01 | S. cerevisiae deletion strains, locus YJR043C, strain POL32, active compounds read low 0.905 | S. cerevisiae deletion strains, locus YJR075W, strain HOC1, active compounds read low 0.894 | S. cerevisiae deletion strains, locus YKL068W, active compounds read low 0.996 | S. cerevisiae deletion strains, locus YKL085W, strain MDH1 (second series), active compounds read low 0.972 | S. cerevisiae deletion strains, locus YKL085W, strain MDH1, active compounds read low 0.972 | S. cerevisiae deletion strains, locus YKL160W, strain elf1, active compounds read low 1 | S. cerevisiae deletion strains, locus YKL190W, strain CNB1, active compounds read low 1.01 | S. cerevisiae deletion strains, locus YKR026C, strain gcn3, active compounds read low 0.998 | S. cerevisiae deletion strains, locus YKR091W, strain srl3, active compounds read low 0.995 | S. cerevisiae deletion strains, locus YLL001W, strain dnm1, active compounds read low 1.01 | S. cerevisiae deletion strains, locus YLL026W, active compounds read low 0.999 | S. cerevisiae deletion strains, locus YLL041C, strain sdh2, active compounds read low 0.994 | S. cerevisiae deletion strains, locus YLR027C, strain aat2, active compounds read low 1 | S. cerevisiae deletion strains, locus YLR058C, strain SHM2, active compounds read low 1.01 | S. cerevisiae deletion strains, locus YLR102C, strain apc9, active compounds read low 1.01 | S. cerevisiae deletion strains, locus YLR221C, strain rsa3, active compounds read low 0.983 | S. cerevisiae deletion strains, locus YLR258W, strain gsy2, active compounds read low 1.01 | S. cerevisiae deletion strains, locus YLR262C, strain YPT6 (second series), active compounds read low 0.966 | S. cerevisiae deletion strains, locus YLR268W, strain sec22, active compounds read low 0.936 | S. cerevisiae deletion strains, locus YLR320W, strain mms22, active compounds read low 0.984 | S. cerevisiae deletion strains, locus YLR330W, strain CHS5, active compounds read low 1.01 | S. cerevisiae deletion strains, locus YLR342W, strain FKS1, active compounds read low 1.01 | S. cerevisiae deletion strains, locus YLR357W, strain rsc2, active compounds read low 1.03 | S. cerevisiae deletion strains, locus YLR370C, strain arc18, active compounds read low 0.996 | S. cerevisiae deletion strains, locus YLR371W, strain rom2, active compounds read low 0.994 | S. cerevisiae deletion strains, locus YLR384C, strain iki3, active compounds read low 0.992 | S. cerevisiae deletion strains, locus YLR418C, strain cdc73, active compounds read low 0.847 | S. cerevisiae deletion strains, locus YML016C, strain PPZ1, active compounds read low 0.999 | S. cerevisiae deletion strains, locus YML120C, strain ndi1, active compounds read low 1.01 | S. cerevisiae deletion strains, locus YML124C, strain tub3, active compounds read low 0.99 | S. cerevisiae deletion strains, locus YMR058W, strain fet3, active compounds read low 1.01 | S. cerevisiae deletion strains, locus YMR078C, strain ctf18, active compounds read low 0.978 | S. cerevisiae deletion strains, locus YMR125W, strain sto1, active compounds read low 1.03 | S. cerevisiae deletion strains, locus YMR129W, active compounds read low 1 | S. cerevisiae deletion strains, locus YMR205C, strain PFK2, active compounds read low 0.992 | S. cerevisiae deletion strains, locus YMR223W, strain ubp8, active compounds read low 0.906 | S. cerevisiae deletion strains, locus YMR231W, strain pep5, active compounds read low 0.997 | S. cerevisiae deletion strains, locus YMR263W, strain SAP30, active compounds read low 0.962 | S. cerevisiae deletion strains, locus YNL067W, strain RPL9B, active compounds read low 0.942 | S. cerevisiae deletion strains, locus YNL071W, strain lat1, active compounds read low 1 | S. cerevisiae deletion strains, locus YNL128W, strain TEP1, active compounds read low 0.964 | S. cerevisiae deletion strains, locus YNL153C, strain GIM3, active compounds read low 0.972 | S. cerevisiae deletion strains, locus YNL209W, strain ssb2, active compounds read low 1 | S. cerevisiae deletion strains, locus YNL233W, strain BNI4, active compounds read low 0.892 | S. cerevisiae deletion strains, locus YNL248C, strain rpa49, active compounds read low 1 | S. cerevisiae deletion strains, locus YNL250W, strain rad50, active compounds read low 0.991 | S. cerevisiae deletion strains, locus YNL271C, strain bni1, active compounds read low 0.969 | S. cerevisiae deletion strains, locus YNL322C, strain KRE1 (second series), active compounds read low 0.983 | S. cerevisiae deletion strains, locus YNL322C, strain KRE1, active compounds read low 0.988 | S. cerevisiae deletion strains, locus YNR049C, strain mso1, active compounds read low 0.997 | S. cerevisiae deletion strains, locus YNR052C, strain pop2, active compounds read low 0.944 | S. cerevisiae deletion strains, locus YOL006C, strain TOP1, active compounds read low 0.725 | S. cerevisiae deletion strains, locus YOL012C, strain htz1 1.35 | S. cerevisiae deletion strains, locus YOL147C, strain pex11, active compounds read low 0.983 | S. cerevisiae deletion strains, locus YOR001W, strain rrp6, active compounds read low 0.985 | S. cerevisiae deletion strains, locus YOR061W, strain CKA2, active compounds read low 0.997 | S. cerevisiae deletion strains, locus YOR069W, strain VPS5, active compounds read low 1.01 | S. cerevisiae deletion strains, locus YOR070C, strain gyp1, active compounds read low 0.991 | S. cerevisiae deletion strains, locus YOR080W, strain dia2, active compounds read low 1.01 | S. cerevisiae deletion strains, locus YOR083W, strain WHI5, active compounds read low 0.989 | S. cerevisiae deletion strains, locus YOR106W, strain vam3, active compounds read low 1 | S. cerevisiae deletion strains, locus YOR136W, strain idh2, active compounds read low 0.972 | S. cerevisiae deletion strains, locus YOR144C, strain elg1, active compounds read low 0.976 | S. cerevisiae deletion strains, locus YOR265W, strain rbl2, active compounds read low 0.993 | S. cerevisiae deletion strains, locus YOR270C, strain vph1, active compounds read low 0.987 | S. cerevisiae deletion strains, locus YOR290C, strain snf2, active compounds read low 0.972 | S. cerevisiae deletion strains, locus YOR316C, strain cot1, active compounds read low 1 | S. cerevisiae deletion strains, locus YPL051W, strain arl3, active compounds read low 1.03 | S. cerevisiae deletion strains, locus YPL055C, strain LGE1, active compounds read low 0.844 | S. cerevisiae deletion strains, locus YPL078C, strain atp4, active compounds read low 1 | S. cerevisiae deletion strains, locus YPL106C, strain sse1, active compounds read low 1.05 | S. cerevisiae deletion strains, locus YPL240C, strain hsp82, active compounds read low 1 | S. cerevisiae deletion strains, locus YPR119W, strain clb2, active compounds read low 0.983 | S. cerevisiae deletion strains, locus YPR141C, strain kar3, active compounds read low 1.01 | S. cerevisiae deletion strains, locus YPR163C, strain tif3, active compounds read low 0.996 | S. cerevisiae deletion strains, locus YPR167C, strain met16, active compounds read low 0.993 | S. cerevisiae deletion strains, strain wtn01, active compounds read low 0.915 | S. cerevisiae strains, strain wild type, active compounds read low 0.982
active: S. cerevisiae deletion strains, locus YKL009W, strain mrt4, active compounds read low 0.879 | S. cerevisiae deletion strains, locus YKR001C, strain vps1, active compounds read low 0.703 | S. cerevisiae deletion strains, locus YLR039C, strain RIC1, active compounds read low 0.441 | S. cerevisiae deletion strains, locus YLR262C, strain YPT6, active compounds read low 0.393 | S. cerevisiae deletion strains, locus YLR342W, strain FKS1 (second series), active compounds read low 0.694 | S. cerevisiae deletion strains, locus YML032C, strain rad52, active compounds read low 0.89 | S. cerevisiae deletion strains, locus YMR307W, strain GAS1, active compounds read low 0.423 | S. cerevisiae deletion strains, locus YNL298W, strain CLA4, active compounds read low 0.878 | S. cerevisiae deletion strains, locus YNL307C, strain MCK1, active compounds read low 0.683 | S. cerevisiae deletion strains, locus YOR184W, strain ser1, active compounds read low 0.697
